For 40 compounds, inhibition results are on record in PubChem BioAssay.

Calls of active or inactive are those of the source. No stated cut-off is given here; in the data, active means inhibition above about 28%; inactive means the rest.

As usually defined, the inhibition is the change of the read-out against control, counted positive when it falls.

The experiment is described as follows: StAR promoter reporter inhibitors, counter-screen for LRH-1 inverse agonist project, cell-based, luminescence, high throughput (AID 651611). To be noted: StAR promoter luciferase reporter counterscreen, at 3.6 µM, active compounds read high. (In general: A counterscreen serves to expose hits that act by an unwanted route or on another target.)
For `COc1ccc(-n2c(SCC(=O)NCc3ccco3)nc3sc4c(c3c2=O)CCN(C)C4)cc1`, the inhibition is -6.62% (inactive). The figure for `COc1ccc(NC(=O)Cn2nnc(C(=O)Nc3ccccc3C)c2N)cc1` is 5.36% (inactive); for `Cc1cccc(C(=O)N[C@H](C(=O)Nc2ncc(C)s2)C(C)C)c1` it is 35.8% (active). Take `Cc1ccc(N2CC(C(=O)Nc3nc4ccc(S(C)(=O)=O)cc4s3)CC2=O)cc1` (stereo not given): the inhibition was 12.4% (inactive). Turning to `CC(=O)c1ccc(OC(C)C(=O)OCC(=O)NCCc2ccccc2)cc1` (stereo not given), the inhibition is -2.97% (inactive). `CC(=O)C(C(C)=O)c1c(Cl)c(O)c(O)c2c(C(=O)c3ccccc3)coc12`: the inhibition is 73.1% (active). For the compound `O=C(CN1C(=O)NC2(CCCCCC2)C1=O)Nc1ccc([N+](=O)[O-])cc1`, the inhibition is 25.1% (inactive). Regarding `CCOC(=O)c1cccc(C2=CC(=O)CC(C)(C)C2)c1`, the inhibition was 1.21% (inactive). Regarding `OCC1OC(n2cnc3c(/C=C(\O)c4ccccc4)ncnc32)C(O)C1O` (stereo not given), the inhibition was -32.8% (inactive). Under `COc1cccc(C=Nc2ccc3c(c2)OCCO3)c1O` stands -5.52% (inactive); under `COc1ccc(S(=O)(=O)Nc2ccc(CC#N)cc2)cc1`, -4.36% (inactive); under `COc1cccc(C(C)(O)c2nc(-c3cccc(C#N)c3)cs2)c1` (stereo not given), 19.6% (inactive). Regarding `Cc1ccc(C)c(NC(=O)CSc2nc3c(oc4ccccc43)c(=O)n2-c2ccccc2)c1`, the inhibition is 10.6% (inactive).

`Cc1cc(C)c2nc(NC(=O)c3ccc([N+](=O)[O-])o3)sc2c1`: the inhibition is -2.6% (inactive). With `O=C(CSc1ncn[nH]1)Nc1ccc(Cl)c(Cl)c1`, the inhibition was 18.4% (inactive).

As for `O=C1CC(c2cccc([N+](=O)[O-])c2)c2ccc3ccccc3c2N1` (stereo not given), the inhibition is 11.8% (inactive).

On to `COC(=O)Cc1sc(-c2ccccn2)nc1-c1ccccc1`, for which the inhibition is 11.6% (inactive). Under `COc1cc(OC)cc(C(=O)N[C@H](C(=O)OCC(=O)Nc2ccc3c(c2)OCO3)C(C)C)c1` stands 14.4% (inactive).

As to `O=C(Nc1ccc(Oc2ccccc2)cc1)c1csc([C@H]2C[C@H](O)[C@@H](CO)O2)n1`, the inhibition was 27.6% (inactive). Take `COc1ccc(NC(=O)C2=CC(c3ccc(OC)c(OC)c3)=NS(=O)(=O)N2C)cc1`: the inhibition is 1.44% (inactive). Consider `Cc1ccc2c(c1)Oc1ccc(NC(=O)CCl)cc1C(=O)N2`, for which the inhibition was 61.7% (active). The figure for `CC(C)(Oc1ccc(Cl)cc1)C(=O)OCC(=O)NCCc1ccccc1` is 10.5% (inactive). As for `O=C(CSC1=NC2(CCCCCC2)N=C1c1ccccc1)Nc1ccc2c(c1)OCCO2`, the inhibition was 8.01% (inactive). For `Cc1cc(C)c(C(N)=O)c(Nc2cccc3ccccc23)n1`, the inhibition is 1.09% (inactive). On to `COc1ccc2c(c1)C1C=CCC1C(c1cc3c(cc1Br)OCO3)N2` (stereo not given), for which the inhibition was -3.15% (inactive). The figure for `CC1=C(n2nnc([N+](=O)[O-])n2)C(c2cccnc2)C(C#N)=C(N)O1` (stereo not given) is 6.01% (inactive); for `CCCN(CC(=O)Nc1ccccc1C)CC(=O)Nc1ccc(Br)cc1F` it is 8.48% (inactive).

In the case of `CC(=O)Nc1cc(-c2ccccc2N(C)C)cn2c(-c3ccc(S(C)(=O)=O)cc3)cnc12`, the inhibition was 7.26% (inactive). Take `CCCc1nc2cc(C)c(Br)c(C)n2c1Cc1ccc(OC)cc1C`: the inhibition is 15.2% (inactive). In the case of `CCc1cc(=O)oc2c(C)c(OCC(=O)NC3CC(C)(C)NC(C)(C)C3)ccc12`, the inhibition was 4.17% (inactive). As for `Cc1c(Cl)cccc1NC(=O)CSc1nnc(C)n1CC1CCCO1` (stereo not given), the inhibition was -4.11% (inactive). Under `Cc1nnsc1S(=O)c1ccc(Br)cc1` (stereo not given) stands 4.11% (inactive). Consider `COc1ccc(CN(C)C(=O)CCl)cc1`, for which the inhibition is 14.9% (inactive). Consider `CCc1nc(SCC(=O)N2CCc3cc(OC)c(OC)cc3C2)c(C#N)cc1C`, for which the inhibition was 3.35% (inactive). Under `Cc1cc(C)c2nc(-c3cccnc3)cc(C(=O)NC(C)c3cnn(C)c3C)c2c1` (stereo not given) stands 10.3% (inactive); under `COc1ccc(CCNC(=O)CSc2nc(O)c(CCC(C)C)c(=O)[nH]2)cc1OC`, 2.2% (inactive). For `CS(=O)(=O)N1CCCC(c2nc(-c3ccc(S(=O)(=O)NCc4ccccc4)cc3)no2)C1` (stereo not given), the inhibition was -1.45% (inactive).

`Cc1ccc(NC(=O)CSc2nsc(SCC(=O)Nc3ccc(C)cc3C)c2C#N)c(C)c1`: the inhibition was 13.3% (inactive). As to `CCOC(=O)c1cc2sccc2n1CC(=O)Nc1ccc2c(c1)OCCO2`, the inhibition was 7.97% (inactive). On to `COc1ccc(NC(=O)CSc2nc3nc(C)cc(C)c3c(=O)[nH]2)cc1`, for which the inhibition was 3.79% (inactive).
